EBNA-1 inh – EBNA-1 DNA-binding inhibitors, primary screen, biochemical, fluorescence polarization. inhibition, % at 14.8 µM. hit rate 0.34% among 300,000. AID 1950, 2009; in the data active = inhibition above about 28%
ZTA counter – counter-screen for EBNA-1 inhibitors: inhibitors of Epstein-Barr virus ZTA. P03206. ZTA-DNA binding, fluorescence polarization. inhibition, % at 11 µM. hit rate 0.15% among 320,000. AID 2234; in the data active = inhibition above about 33%
Target sequence (P03206 whole entry, looked up): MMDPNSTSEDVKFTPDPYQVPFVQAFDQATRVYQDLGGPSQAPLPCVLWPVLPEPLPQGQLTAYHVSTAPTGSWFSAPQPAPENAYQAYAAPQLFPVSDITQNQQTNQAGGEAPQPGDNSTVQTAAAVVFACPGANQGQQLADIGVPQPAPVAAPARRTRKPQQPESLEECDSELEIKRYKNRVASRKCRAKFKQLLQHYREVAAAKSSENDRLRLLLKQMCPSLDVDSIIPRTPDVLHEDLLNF
rCAG RNA binder – binders of r(CAG) RNA repeats, primary screen, biochemical, fluorescence; hit rate 1.3% among 370,000; r(CAG) RNA repeat, TO-PRO-1 dye displacement fluorescence; inhibition, % at 3 µM;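 active = inhibition above the plate cutoff, the mean of all test compounds on that plate plus 3 SD, cut at about 35% in these data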;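 also: higher means more dye released from RNA so lower well fluorescence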
PAFAH1B3 inh – PAFAH1B3 enzyme inhibitors, primary screen, biochemical, fluorescence polarization, human; recombinant PAFAH1B3, FP-rhodamine probe; hit rate 0.28% among 340,000; AID 492972, 2010; inhibition, % at 3.39 µM; Platelet-activating factor acetylhydrolase IB subunit alpha1 (Homo sapiens), Q15102;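 active = inhibition above the screen-wide average of all tested compounds plus 3 SD, cut at about 25% in these data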
Target sequence (Q15102 whole entry, looked up): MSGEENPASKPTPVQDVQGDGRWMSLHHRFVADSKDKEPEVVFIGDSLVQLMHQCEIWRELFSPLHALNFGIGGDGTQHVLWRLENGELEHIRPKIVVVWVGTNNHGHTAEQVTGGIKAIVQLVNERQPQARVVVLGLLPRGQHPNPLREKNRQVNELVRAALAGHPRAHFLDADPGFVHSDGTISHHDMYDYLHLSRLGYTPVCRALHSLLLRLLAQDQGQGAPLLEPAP
PAFAH2 inh – PAFAH2 enzyme inhibitors, primary screen, biochemical, fluorescence polarization, human; inhibition, % at 3.39 µM; Platelet-activating factor acetylhydrolase 2, cytoplasmic (Homo sapiens), Q99487; recombinant PAFAH2, FP-rhodamine activity probe; hit rate 0.99% among 340,000;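 active = inhibition above the mean over all tested compounds plus 3 SD, cut at about 30% in these data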;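 also: inhibitors block probe labeling of enzyme so polarization drops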
PAFAH1B2 inh – PAFAH1B2 enzyme inhibitors, primary screen, biochemical, fluorescence polarization, human; Platelet-activating factor acetylhydrolase IB subunit alpha2 (Homo sapiens), P68402; recombinant PAFAH1B2, FP-rhodamine activity probe; inhibition, % at 3.39 µM; hit rate 1.2% among 340,000; AID 492953, 2010;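 active = inhibition above the mean of all tested compounds plus 3 SD, cut at about 24% in these data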
EBNA-1 confirm – EBNA-1 DNA-binding inhibitors, retest, confirmation, biochemical, fluorescence polarization, triplicate | shares compounds with EBNA-1 inh | inhibition, % at 14.8 µM | Recombinant EBNA-1 DBD, Cy5-DNA fluorescence polarization | hit rate 35% among 830;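 active = mean inhibition across replicates above a set limit taken from the earlier primary screen, cut at about 28% in these data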
ZTA DNA inh trip – EBV Zta DNA binding inhibitors, counter-screen for EBNA-1 inhibitor project, biochemical, fluorescence polarization, triplicate. shares compounds with EBNA-1 inh. Zta-ZRE DNA binding, Cy5 fluorescence polarization. inhibition, % at 11.1 µM. 830 tested, under 10 active;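 active = mean inhibition over triplicates above a set limit taken from the primary EBNA-1 screen, cut at about 37% in these data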;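 also: purified full length Zta protein with Cy5 labeled ZRE DNA probe; inhibitors lower polarization by freeing the labeled DNA probe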
Hits are given with their value; . = inactive; / = no result given. The list is not random: actives were taken first. Their share in the collection is about 2.9%.

SMILES	EBNA-1 inh	ZTA counter	rCAG RNA binder	PAFAH1B3 inh	PAFAH2 inh	PAFAH1B2 inh	EBNA-1 confirm	ZTA DNA inh trip
COc1ccc2cc(C(=O)/C=C/c3cc(OC)c(OC)c(OC)c3)ccc2c1	48	.	.	.	.	.	.	.
Cc1cccc(C)c1-n1nnnc1C1(C)CCC(=O)N1CC(F)(F)F (stereo unspecified)	/	/	.	/	/	/	/	/
CCOC(=O)c1sc(NC(C)=O)nc1C	.	.	.	.	.	.	/	/
Cc1ccc(N=Nc2ccc(O)c(/C=N\NC(=O)c3ccc(N)cc3)c2)cc1C	38	.	.	.	.	.	.	.
COCCN(C(=O)c1cc2c(s1)CCCCC2)c1c(N)n(Cc2ccccc2)c(=O)[nH]c1=O	.	.	.	.	.	.	/	/
Cc1ccc2c(c1)N1C(=O)c3ccccc3C1C1=C(CC(C)(C)CC1=O)N2 (stereo unspecified)	92.8	.	.	.	.	.	.	.
Cn1c(C(=O)N2CCCC(Nc3ccc(F)cc3)C2)cc2ccccc21 (stereo unspecified)	.	.	.	.	.	.	/	/
CC(C)CNC(=S)N(Cc1ccco1)Cc1cc2cc3c(cc2[nH]c1=O)OCCO3	61	.	.	.	.	.	.	.
O=C(Cc1ccc(-n2cccc2)cc1)NCc1cccs1	32	.	.	.	.	.	.	.
COc1cccc(C(=O)NCCN2C(=O)C3C4C=CC(C4)C3C2=O)c1 (stereo unspecified)	/	/	.	/	/	/	/	/
O=C1CC(SC(=NCc2ccc3c(c2)OCO3)Nc2ccccc2)C(=O)N1c1ccccc1 (stereo unspecified)	44	.	.	.	.	.	.	.
Cc1cc(NC(=O)CSc2nc(-c3ccc(Cl)cc3)cs2)no1	40	.	.	.	.	.	.	.
O=C(N[C@H](C(=O)N1CCC[C@H]1C(=O)NCc1ccccc1)c1ccccc1)c1ccccc1	/	/	.	/	/	/	/	/
CCC(NC(=O)c1cccc2c1C(=O)N(Cc1cccnc1)C2)c1ccccc1 (stereo unspecified)	/	/	.	/	/	/	/	/
N#Cc1c(-c2ccccc2)cc(C2CC2)nc1SCC(=O)c1cccs1	/	/	.	.	.	.	/	/
O=C(O)CNC(=O)c1cccc(C(F)(F)F)c1	.	.	.	.	.	.	/	/
C=CCn1c(SCC(=O)NCc2ccco2)nc2sc(C)c(C)c2c1=O	42	.	.	.	.	.	.	.
O=C(NCCc1c[nH]c2ccccc12)C1CCC(Cn2c(=S)[nH]c3ccccc3c2=O)CC1 (stereo unspecified)	28	.	.	.	.	.	.	.
COc1cccc(C(C[N+](=O)[O-])c2c(C)[nH]n(-c3ccccc3)c2=O)c1 (stereo unspecified)	.	.	.	.	.	.	/	/
CCN(/N=C/c1ccc(Cl)cc1)c1cc(=O)n(C)c(=O)[nH]1	37.3	.	.	.	.	.	.	.
COC(=O)[C@]12C[C@H](CC(=O)NCC34CC5CC(CC(C5)C3)C4)C(=O)N(Cc3ccco3)C1=C[C@H](C(C)C)O[C@@H]2C1CC1	/	/	.	/	/	/	/	/
CCC(=O)Nc1cccc(NC(=S)NC(=O)c2cc3ccccc3o2)c1	31	.	.	.	.	.	.	.
O=C1NC(=O)C2(CCOc3ccc(F)cc32)N1 (stereo unspecified)	/	/	.	/	/	/	/	/
CCn1c(COc2ccccc2C)nnc1SCC(=O)Nc1cc(C)on1	50.4	.	.	.	.	.	.	.
COc1ccc2nc(NC(=O)CC3Oc4ccccc4NC3=O)sc2c1 (stereo unspecified)	56	.	.	.	.	.	.	.
O=C(Nc1cccc(Cl)c1Cl)C1CCCC1	.	.	.	.	.	.	/	/
O=C(CCc1ccc(S(=O)(=O)N2CCOCC2)cc1)N/N=C/c1ccc(F)cc1F	.	.	.	.	.	.	/	/

Source: PubChem (The Scripps Research Institute Molecular Screening Center)
